This is part of a sample that, as a whole, favours compounds with a hit. Of some 83,000 tested, about 20% had one in any assay.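 Each cell line was grown in a 96-well plate and treated with one concentration of compound for 48 hours. Values below 10 were considered active.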 Activity calls are given as the source filed them.

The test system of the assay is MDA-MB-468 breast. Put plainly: NCI-60 one-dose screen, 48 h (100 = growth as untreated, 0 = no growth, -100 = all killed). Conditions: 10 µM unless noted.
`Cc1ccc(N)c(O)c1`: the growth is 78.7% (inactive).
Regarding `COc1cccc(C2=NN3C(C2)c2cc(Br)cc(OC)c2OC32CCN(Cc3ccccc3)CC2)c1` (stereo not drawn), the growth is 96.4% (inactive).
Turning to `O=C(CCl)n1nnnc1Cc1ccccc1`, the growth is 101% (inactive).

(Values after PubChem BioAssay (NCI).)
